According to PubChem BioAssay (NCI):
About 83,000 compounds went through this panel and 20% of them were active in at least one assay; those are over-represented in the sample as a whole.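 A percent growth of 40 corresponds to 60% growth inhibition; 0 means no net growth; -100 means all cells died. Active threshold: below 10.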 A number with no mark means an inactive call. Calls of active or inactive are those of the source.

How the values were obtained:
Assay in all cases: NCI-60 one-dose screen, 48 h (100 = growth as untreated, 0 = no growth, -100 = all killed)
Details in all cases: 10 µM unless noted
T-47D breast = tested on: T-47D breast
BT-549 breast = tested on: BT-549 breast
MDA-MB-435 melanoma = tested on: MDA-MB-435 melanoma
SW-620 colon = tested on: SW-620 colon
MCF7 breast = tested on: MCF7 breast
HCT-116 colon = tested on: HCT-116 colon
HCC-2998 colon = tested on: HCC-2998 colon
KM12 colon = tested on: KM12 colon

SMILES | growth (T-47D breast) | growth (BT-549 breast) | growth (MDA-MB-435 melanoma) | growth (SW-620 colon) | growth (MCF7 breast) | growth (HCT-116 colon) | growth (HCC-2998 colon) | growth (KM12 colon)
CCN1C(=O)N(CC)C2C1NN=c1s/c(=C\c3cccnc3)c(=O)n12 (stereo not drawn) | 53.4% | 57.3% | -46.6% (active) | 26.5% | 21.7% | 15.8% | 26.8% | 19.5%
COc1ccc2c(c1)NC1=C(C(=O)OC1)C2c1cc(OC)c2c(c1)OCO2 (stereo not drawn) | 53.8% | 32.4% | -14.7% (active) | 21.2% | 17.9% | 6.69% (active) | 11.3% | 2.35% (active)
COC(=O)[C@]12CC[C@@H](C)[C@H](C)[C@@H]1C1=CC[C@@H]3[C@@]4(C)C(C=O)=C[C@@](C)(COC(=O)c5ccco5)[C@@H]4[C@H](O)C[C@@]3(C)[C@]1(C)CC2 | 13.4% | -3.09% (active) | -57.4% (active) | -55.7% (active) | -19.2% (active) | -75.8% (active) | -84.8% (active) | -56.8% (active)
c1cc2[nH]ncc2cc1-c1nc2ccc3[nH]ncc3c2c2c1CCC2 | 56.8% | 38.3% | -7.86% (active) | 12.6% | 32% | 16.9% | 73.7% | 31.4%
COc1ccc(-c2ccc(-c3ccc(C(=N)N)cn3)s2)cc1OC | 84.6% | 94.4% | 103% | 90.3% | 84.9% | 80.2% | 109% | 95.9%
CCOC(=O)/C(C#N)=C1/C(=O)Nc2ccccc21 | 98.7% | 112% | 119% | 109% | 103% | 98.4% | 109% | 112%
CN(C)CCCN(c1nc(C(Cl)(Cl)Cl)ns1)c1nc(C(Cl)(Cl)Cl)ns1 | 67.7% | 74% | 39.5% | 35.1% | -34.3% (active) | 21.2% | -12.9% (active) | 18.4%
Brc1cccc(-c2cc(-c3ccc4c(c3)OCCCO4)[nH]n2)c1 | 29.2% [25 µM] | 72.8% [25 µM] | -7% [25 µM] (active) | 31.8% [25 µM] | 23.2% [25 µM] | 51.4% [25 µM] | 75.6% [25 µM] | 20% [25 µM]
CCOC(=O)c1cn2c3c(cc(C)cc3c1=O)C(=O)/C(=C/c1ccccc1)C2 | 81.7% | 84.3% | 107% | 101% | 86.7% | 86.4% | 98.9% | 102%
COc1cccc(/C=C2\Oc3cc(OCCCN4CCCC4)ccc3C2=O)c1OC | 97.2% | 87.7% | 99% | 98.6% | 87% | 83.7% | 113% | 102%
C=C(C)[C@@H]1C[C@@H]2Cc3ccc(Cl)c(C)c3N1O2 | 89.1% | 101% | 94.4% | 106% | 107% | 95.9% | 90.5% | 104%
CNC(=S)NNC(=O)C1CC1 | 104% | 92.1% | 114% | 112% | 96.9% | 101% | 110% | 109%
Cc1cc(C)n(-c2nnc3n2N=C(c2ccc(-c4ccccc4)cc2)CS3)n1 | 48.7% | 48.7% | -7.2% (active) | 36.7% | 28% | 41.8% | 76.8% | 53%
COc1ccc(-c2ccc(-c3ccc(-c4ccc(C(=N)N)cc4)s3)s2)cc1OC | 28.5% | 98.3% | 88.2% | -40.8% (active) | -19.8% (active) | 27.5% | -68.6% (active) | -42.5% (active)
COc1ccc(C(=O)N2NC(=O)/C(=C/c3ccc(Br)cc3)N=C2c2ccccc2)cc1 | 85.6% | 85.5% | 90.7% | 91.3% | 85.1% | 75.5% | 105% | 99.6%
Nc1cc2c(cc1C(=O)c1cccc(F)c1)OCCO2 | 93.6% | 84.5% | 92.1% | 105% | 99.2% | 100% | 95.4% | 100%

SMILES | growth (T-47D breast) | growth (BT-549 breast) | growth (MDA-MB-435 melanoma) | growth (SW-620 colon) | growth (MCF7 breast) | growth (HCT-116 colon) | growth (HCC-2998 colon) | growth (KM12 colon)
CC1=NC2=CC=CC3=NC(C(Cl)(Cl)Cl)=NC(=N1)N23 | 61.4% | 45.9% | 77.9% | 78.4% | 62.7% | 68.3% | 57.5% | 85.5%
O=C1Nc2ccc(Cl)cc2C12Nc1cc(Cl)ccc1S2 (stereo not drawn) | 33.8% | 80% | 91.4% | 98.9% | 43.4% | 61.2% | 78.9% | 70.7%
Nc1nnc(-c2ccc3ccccc3c2O)o1 | 87.2% | 103% | 110% | 84.9% | 94% | 88.5% | 89.5% | 99.4%
O=C(CSC1CCc2ccccc21)N/N=C/c1ccccc1O (stereo not drawn) | 40.3% | 68.9% | 71.7% | 52.9% | 19.2% | 31.5% | 66.7% | 41%
COc1ccc(C2=C(c3cc(OC)c(OC)c(OC)c3)C(=O)CC2)cc1 | 60.5% | 28.3% | -19.2% (active) | 19.3% | 16.3% | 6.43% (active) | -11.3% (active) | 5.46% (active)
O=C(Nc1ccncc1)C(=O)c1cn(S(=O)(=O)c2ccc(Oc3ccccc3)cc2)c2ccccc12 | 66.4% | 94.9% | 94.1% | 94.2% | 94.3% | 87.9% | 81.5% | 99.1%
C=C[C@@H]1C[C@@H]2Cc3cc(Cl)ccc3N1O2 | 103% | 105% | 92.5% | 96.7% | 112% | 98.2% | 94.2% | 97.3%
NC(=N\N=C/c1ccc(O)cc1)/C(N)=N\N=C/c1ccc(O)cc1 | 49.6% | 52.5% | 44.7% | 40.8% | 66.4% | 62.2% | 51% | 23.6%
COc1ccc2[nH]c(C(=O)OCc3ccc4c(Cl)cc(Cl)c(O)c4n3)cc2c1 | -65.9% (active) | -88.3% (active) | -85% (active) | -68.2% (active) | -21.3% (active) | -92.3% (active) | -39.7% (active) | -31% (active)
O=C(CN1CCN(c2cc3c(cc2F)c(=O)c(C(=O)N/N=C/c2ccccc2O)cn3C2CC2)CC1)N/N=C\c1ccccc1O | 17.9% | 45.5% | 17.6% | 36.6% | 10% | 15.6% | 39.5% | 18.3%
C=C(C)[C@@H]1C[C@@H]2Cc3cc(Cl)ccc3N1O2 | 106% | 99.6% | 99.4% | 96.7% | 100% | 96.1% | 99.1% | 105%
CC(=O)OC[C@]12CC[C@H]3[C@@H](C[C@H]4O[C@]45CC=CC(=O)[C@]35C)[C@]1(O)CC[C@@]2(O)[C@@](C)(O)C1CC(C)=C(C)C(=O)O1 (stereo partly drawn) | -23.2% (active) | -12.2% (active) | -77.4% (active) | -32.1% (active) | -27% (active) | -29.3% (active) | -82.8% (active) | -70.8% (active)
C=C1CCC2C3(C)COC(c4c(OC)cccc4OC)OC3CCC2(C)C1C/C=C1/C(=O)OCC1O (stereo not drawn) | 54% | 16.9% | 19.4% | 16.2% | 27.8% | 1.8% (active) | 113% | 9.36% (active)
O=C1/C(=C/c2ccc([N+](=O)[O-])cc2)CN(C(=O)CCN2CCC(=NO)CC2)C/C1=C\c1ccc([N+](=O)[O-])cc1 | 10.1% | -40.7% (active) | -52.1% (active) | -53.2% (active) | -55.4% (active) | -67.4% (active) | -72.2% (active) | -55.3% (active)
COc1ccc(C(=O)c2cc(OC)c3c(c2)OCO3)cc1O | 56.9% | 54.5% | -22.5% (active) | 24.6% | 17.1% | 7.71% (active) | 16.2% | 4.48% (active)
